From PubChem BioAssay (NCI)
This is part of a sample that, as a whole, favours compounds with a hit. Of some 83,000 tested, about 20% had one in any assay.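 Cell lines were cultured in 96-well plates, exposed to a single compound concentration, and assessed for percent growth 48 hours later.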 Activity calls are given as the source filed them.

System: LOX IMVI melanoma
Test: NCI-60 one-dose screen, 48 h (100 = growth as untreated, 0 = no growth, -100 = all killed)
Details: 10 µM unless noted
Protocol: Growth inhibition of the LOX IMVI human tumor cell line is measured as a screen for anti-cancer activity. Cells are grown in 96 well plates and exposed to the test compound for 48 hours. Compounds are tested at a single concentration, which is 10^-5 M for most compounds. The reported endpoint is percent growth (GI% or GIPRCNT), where numbers from 0 - 100% represent growth inhibition, and numbers from -100% - 0 represent cell death. For example, a value of 40 represents 60% growth inhibition. A value of 0 means no net growth occurred over the course of the experiment. A value of -40 indicates 40% of cells at the beginning of the experiment died by the end of the experiment. A value of -100 means all cells are dead at the end of the experiment.
NCI-60 Human Tumor Cell Lines Screen was performed using the standard one-dose NCI protocol, which is described in more detail at https://dtp.cancer.gov/discovery_development/nci-60/default.htm.
Compounds with GIPRCNT values below 10 were considered active. Activity score was based on GIPRCNT using the following formula: […]
Score is 0 for GIPRCNT values of 100 or above, 50 for GIPRCNT values of 0, and 100 for GIPRCNT values of -100.

Row | SMILES | growth
1 | Cc1nn(-c2ccc(F)cc2)c2ncnc(Nc3ccc(NC(=O)Nc4ccc(Cl)c(C(F)(F)F)c4)cc3)c12 | 34.8% (inactive)
2 | N#CN1CC[C@H](C(=O)Nc2cc3cc(C(N)=O)ccc3cn2)C1 | 4.7% (active)
3 | Cc1nn(-c2cc(=O)[nH]c3ccccc23)c(N)c1C#N | 98.4% (inactive)
4 | COc1cc2c(cc1-c1c(C)noc1C)ncc1nc(C3CCCCC3)n([C@H](C)COC(F)F)c12 | 11% (inactive)
5 | CCCCn1c(-c2ccc(C(=O)O/N=C(\N)c3ccc4ccccc4c3)cc2)nc(-c2ccccc2)c1-c1ccccc1 | 3.13% (active)
6 | CC(=O)c1nc2ccccc2n1CC(=O)c1cccc(Cl)c1 | 36.9% (inactive)
7 | C#CCOc1ccc2ncnc(N3CCN(C(=O)CCl)CC3)c2c1 | 47.4% [8.25 µM] (inactive)
8 | O=C1/C(=C/c2cn(-c3ccccc3)nc2-c2ccccc2)SC(=S)N1CCc1ccccc1 | 99.3% (inactive)
9 | CCCn1c(=O)[nH]c(N)c([C@H]2c3ccccc3Oc3[nH]c(=O)n(CCC)c(=O)c32)c1=O | 64.8% (inactive)
10 | C=CC(=O)Nc1cccc(Nc2nc(SC)nc(-c3cccc([N+](=O)[O-])c3)c2C#N)c1 | 46.1% (inactive)
11 | O=C1CC[C@H](c2ccc(O)c3c2C(=O)[C@@H]2O[C@@H]2C3=O)c2cccc(O)c21 | -62.6% (active)
12 | CCOC(=O)c1sc2nc(-c3cccc(O)c3)nc(N3CCOCC3)c2c1C | 57.3% (inactive)
13 | O=C(COc1ccc(/C=C2\COc3ccccc3C2=O)cc1)Nc1nccs1 | 63.2% (inactive)
14 | FC(F)(F)c1[nH]ncc1-c1nc2ccc3n[nH]c(C#Cc4cccnc4)c3c2c2c1CCCC2 | 33.6% (inactive)
15 | FC(F)(F)c1nc2c(NCc3ccc(-c4ccccc4)cc3)cccc2[nH]1 | 82.4% (inactive)
16 | O=C1/C(=C/C(Cl)=C/c2ccccc2)SC(=S)N1CCc1ccc(O)cc1 | -79.2% (active)
17 | COc1ccc(SC2c3cc(OC)c(OC)cc3Oc3nc(N)c(C#N)c(N)c32)cc1 (stereo not given) | -92.7% (active)
18 | COc1ccc(C2CC(c3ccc(Cl)cc3)=NN2/C=C2\SC(=S)N(NC(=O)Cc3ccccc3Nc3c(Cl)cccc3Cl)C2=O)cc1 (stereo not given) | 26.9% (inactive)
19 | COc1ccccc1Nc1nc(-c2cc3cccc(C(F)(F)F)c3oc2=O)cs1 | 17.3% (inactive)
20 | CN(C)c1ccc(N=Nc2ccc(Br)cn2)c(O)c1 | 6.61% (active)

Row | SMILES | growth
21 | COc1ccc(-c2nc3cc(C(=O)Nc4cc(OC)c(OC)c(OC)c4)ccc3n2C2CCCCC2)cc1 | 95.5% (inactive)
22 | O=c1ccccc(-c2ccc(Br)cc2)c1O | 4.54% (active)
23 | Cc1ncc(C(=O)Nc2ccc(CN3CCN(C)CC3)c(C(F)(F)F)c2)cc1C#Cc1cnc2cccnn12 | -18.3% (active)
24 | COc1ccc(S(=O)(=O)N2CCN(C)CC2)cc1NC(=O)c1[nH]c(C)c2c1CCCCC2=O | 29.6% (inactive)
25 | CN1CCN(c2ccc3nc(-c4ccc(OCCCCN5CCN(CCCCN6C(=O)c7cccc8cccc(c78)C6=O)CC5)cc4)[nH]c3c2)CC1 | 47.1% (inactive)
26 | O=C(C(=O)c1ccc2c(c1)OCO2)c1ccc2c(c1)OCO2 | 106% (inactive)
27 | CC(=O)O[C@H]1CC[C@]2(C)[C@H]3CC=C4[C@@H]5CC(C)(C)CC[C@]5(C(=O)NCCNCCNCCN)CC[C@@]4(C)[C@]3(C)CC[C@H]2C1(C)C | -98.9% (active)
28 | O=C(CN1C(=O)/C(=C/c2ccc(Cl)cc2)SC1=S)NCCCN1CCOCC1 | 90.5% (inactive)
29 | CC(=O)c1cc2c(N)c(C(=O)Nc3cccc4ccccc34)sc2nc1C | 41.1% (inactive)
30 | COCCNc1ccc2c3c(cccc13)C(=O)N(CCN(C)C)C2=O | 2.86% (active)
31 | Cc1cc(Nc2ccc(C)c(Cl)c2)n2nc(C(F)(F)F)nc2n1 | 12.2% (inactive)
32 | CCCc1cc(=O)n2c(C(=O)Nc3ccc(F)cc3)c(C(=O)Nc3ccc(F)cc3)sc2n1 | 65.1% [30 µM] (inactive)
33 | CCOC(=O)c1c(CN2CCN(C)CC2)nc2ccc(Cl)cc2c1-c1ccccc1 | 54.4% (inactive)
34 | O=C(N/N=C/c1c[nH]c2ccccc12)c1cc(-c2ccccc2)on1 | 56.3% (inactive)
35 | CCCCCCN(CCCCCC)CCC(O)c1ccc2ccccc2c1 (stereo not given) | 40.5% (inactive)
36 | COc1cc(-c2nn(C)nc2-c2cc3ccccc3s2)cc(OC)c1OC | 38.3% (inactive)
37 | O=c1c(F)cn(Cc2ccccc2CCl)c(=O)n1Cc1ccccc1CCl | -81.7% (active)
38 | CN1CCN(c2ccc(Nc3c4ccccc4nc4ccccc34)cc2)CC1 | 105% (inactive)
39 | C=CC(=O)Nc1cccc(-c2nc(SC)nc(NCc3ccccc3)c2C#N)c1 | 65.8% (inactive)
40 | CC(=O)O[C@H]1CC[C@]2(C)[C@H]3CC=C4[C@@H]5CC(C)(C)CC[C@]5(C(=O)NCCNCCN)CC[C@@]4(C)[C@]3(C)CC[C@H]2C1(C)C | -100% (active)
